Measurements as given in PubChem BioAssay (NCI).
About 83,000 compounds went through this panel and 20% of them were active in at least one assay; those are over-represented in the sample as a whole.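 The test compound was applied at a single concentration to cells in 96-well plates for 48 hours, and percent growth was recorded.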 Unmarked numbers belong to inactive results. Active and inactive are the calls of the source. How the source made its calls: active means growth percent below 10; inactive means the rest.

Tested on: HL-60(TB) leukemia
Assay: NCI-60 one-dose screen, 48 h (100 = growth as untreated, 0 = no growth, -100 = all killed)
Settings: 10 µM unless noted

Compound | growth
CCCCn1cnc2c(SCc3ccc([N+](=O)[O-])cc3)nc(N)nc21 | -42.6% (active)
Clc1cccc(Cl)c1Nc1ccc2nnc(-c3ccncc3)n2n1 | 88.7%
COc1ccc(C2=Nc3c(C)nn(-c4ccccc4)c3NC(c3ccc(Oc4ccnc5cc(Cl)ccc45)c(OC)c3)C2)cc1 (stereo not given) | 90.8%
C#CCOc1cccc(-c2ncnc3cc(NC(=O)CCl)ccc23)c1 | -29.7% (active)
Nc1nc2c(c3ncccc13)C(c1cccc(Cl)c1)Cc1ncccc1-2 (stereo not given) | -6.22% (active)
C=C(C)[C@@H]1CC[C@]2(C(N)=O)CC[C@]3(C)[C@H](CC[C@@H]4[C@@]5(C)CC[C@H](OCCC#N)C(C)(C)[C@@H]5CC[C@]43C)[C@@H]12 | 99.9%
Cc1nnc(NC/C=C/c2ccccc2)s1 | 98%
COc1ccc(/C=C(\C#N)c2cc3ccccc3n2S(C)(=O)=O)cc1 | 89.6%
CCN1CCN(C(=O)[C@]23CCC(C)(C)C[C@@H]2C2=CC[C@@H]4[C@@]5(C)C/C(=C/c6ccncc6)C(=O)C(C)(C)[C@@H]5CC[C@@]4(C)[C@]2(C)CC3)CC1 | -33.8% (active)
CC(=O)O[C@H]1[C@H](CC#CC#CC[C@@H]2C[C@]3(C)[C@H]4CC=C5[C@H]6[C@@H](C)[C@H](C)CC[C@]6(C(=O)NCCCCCCCCN)CC[C@@]5(C)[C@]4(C)CC[C@H]3C(C)(C)[C@H]2OC(C)=O)C[C@]2(C)[C@H]3CC=C4[C@H]5[C@@H](C)[C@H](C)CC[C@]5(C(=O)NCCCCCCCCN)CC[C@@]4(C)[C@]3(C)CC[C@H]2C1(C)C | 104%
Cn1cnc([N+](=O)[O-])c1S(=O)(=O)Oc1ccc(Cl)cc1 | -35.2% (active)
COc1ccc(NC(=O)Nc2ccc(-c3ccc(OC)c(OC)c3)nc2C)cc1 | 85.7%
CC(=O)/C(=C/c1ccc(Br)cc1)C(=O)c1ccccc1 | 57%
COc1ccc(-c2cnc(SCC(=O)Nc3ccc(-c4nc5ccccc5s4)cc3)n2-c2ccc(OC)cc2)cc1 | 106%
O=C1CCC(=O)N1C1CCCCC1 | 92.5%
O=C(OC12CC3CC(CC(C3)C1)C2)c1ccc(NCc2cc(O)ccc2O)cc1 | -52.6% (active)
COc1ccc(C2=NNC(c3ccc(Oc4nc5c(c(=O)n(C)c(=O)n5C)n4C)c(OC)c3)C2)cc1 (stereo not given) | 90.6%
CC1=C(O)C(=O)C(c2c(C)cc(C)c(Br)c2C)=C(O)C1=O | 53.4%

Compound | growth
CCCCCCSc1ncnc2nc[nH]c12 | 72.2%
O=C1Nc2ccc(Cl)cc2/C1=C/c1ccc[nH]1 | 102%
CCOC(=O)C#Cc1c(C(=O)OCC)nnn1[C@@H]1O[C@H](COC)[C@@H](OC)[C@H]1OC | 47.5%
CC(C)(C)n1cc(-c2ccnc(NCCCNS(=O)(=O)c3cccc(F)c3)c2)c(-c2cccc(O)c2)n1 | 35.4%
Cc1cccc2c(Nc3ccc(NS(C)(=O)=O)cc3)c3ccc([N+](=O)[O-])cc3nc12 | -27.2% (active)
COc1ccc2nc3cc(Cl)ccc3c(NCCN)c2c1 | -51.5% (active)
CC[C@H](Nc1nc(N)nc(C)c1C#N)c1nc2cccc(NCCCCCC(=O)NO)c2c(=O)n1-c1ccccc1 | 39.7%
O=C(/C=C/c1cccc(Cl)c1)c1cccc(OCCCCOc2cccc(C(=O)/C=C/c3cccc(Cl)c3)c2)c1 | 84.6%
CN1/C(=C/C=C/c2n(Cc3ccc4ccccc4c3)c(Cl)c(Cl)[n+]2Cc2ccc3ccccc3c2)Oc2ccccc21 | 98.9%
O=C(O)CCCN1C(=O)NC2(C1=O)c1ccccc1-c1ccccc12 | 101%
Cc1cc2nc(-c3ccccc3)c(-c3ccccc3)nc2cc1C | 48.3%
O=C(N/N=C/c1ccc(Cl)cc1Cl)c1ccc2nc(-c3ccc(Cl)cc3)[nH]c2c1 | 5.77% (active)
Nc1ncc(-c2ccc(C(F)(F)F)cc2)c(NC2CCCCCC2)n1 | 16.8%
C#CCOc1ccc2ncnc(N3CCC(NC(=O)CCl)CC3)c2c1 | 68.8% [8.25 µM]
CCCCCCCCCCCCCCCC[N+](C)(CCO)Cc1cnc[nH]1 (stereo not given) | -80.6% (active)
Cc1cc(Nc2nc(-c3cccnc3)nc3ccccc23)n[nH]1 | 53.4%
CCOC(=O)c1cc(C(=O)c2cc(OC)c(OC)c(OC)c2)n2ccccc12 | -24.6% (active)
